Bioassay records: PubChem, The Scripps Research Institute Molecular Screening Center
DAX1 inh-1 = DAX1 (NR0B1) inhibitors, primary screen, cell-based, HEK293, Gal4-DAX1, luciferase luminescence | Nuclear receptor subfamily 0 group B member 1 (Homo sapiens), P51843 | HEK293 Gal4-DAX1 luciferase reporter | inhibition, % at 6.75 µM | 340,000 compounds, 0.99% hits;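 active = inhibition above the mean over all tested compounds plus 3 SD, cut at about 4.2% in these data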;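 also: 0% = DAX1-transfected cells with DMSO and 100% = empty-vector control cells with DMSO; inhibition shows as a rise in luminescence from relieved DAX1 repression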
Target sequence (P51843 207-470 limits assumed): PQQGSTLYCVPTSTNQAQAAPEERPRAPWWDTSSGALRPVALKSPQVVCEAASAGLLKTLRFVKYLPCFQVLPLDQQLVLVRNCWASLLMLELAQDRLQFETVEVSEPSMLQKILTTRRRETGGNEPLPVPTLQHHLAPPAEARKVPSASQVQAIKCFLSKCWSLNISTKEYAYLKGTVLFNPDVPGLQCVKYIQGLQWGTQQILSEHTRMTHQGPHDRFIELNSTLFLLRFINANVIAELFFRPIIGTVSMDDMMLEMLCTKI
ssDAF12 agonist = S. stercoralis DAF-12 nuclear receptor activators, primary screen, cell-based, luminescence, HEK293, GRIP1 co-expression, lit1-tk-luc. HEK293 ssDAF-12/GRIP1 lit1-tk-luc reporter; % of 3 µM dafachronic acid response. activation, % at 6.8 µM. 370,000 compounds, 1% hits;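 active = activation above the mean over all tested compounds plus 3 SD, cut at about 0.9% in these data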;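 also: 0% = DMSO-only wells and 100% = 3 µM delta7-dafachronic acid wells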
hcDAF12 agonist = H. contortus DAF-12 nuclear receptor activators, primary screen, cell-based, luminescence, HEK293, lit1-tk-luc reporter; 370,000 compounds, 1.4% hits; activation, % at 6.8 µM; HEK293 hcDAF-12 lit1-tk-luc reporter; 0% DMSO, 100% Δ7-dafachronic acid;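 active = activation above the mean of all tested compounds plus 3 SD, cut at about 5.5% in these data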;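 also: 100% = response to 3 µM Δ7-dafachronic acid high control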
DAX1 inh-2 = DAX1 (NR0B1) inhibitors on StAR promoter, primary screen, cell-based, luminescence, SF-1 (NR5A1), full-length DAX-1. HEK293T StAR-luciferase reporter, SF-1/DAX-1 repression relief. inhibition, % at 6.8 µM. 370,000 compounds, 1.1% hits;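 active = inhibition above the mean over all tested compounds plus 3 SD, cut at about 3.6% in these data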;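 also: 0% = DAX-1 cells with DMSO and 100% = cells lacking DAX-1 with DMSO; higher inhibition means more luminescence from relief of DAX-1 repression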
hgDAF-12 ag = H. glycines DAF-12 receptor agonists, primary screen, cell-based, luminescence, HEK293, GAL4 fusion, UAS-luciferase; HEK293 GAL4-hgDAF12 UAS-luciferase reporter, agonist luminescence; normalized to butyrate control; activation, % at 6.8 µM; 370,000 compounds, 1.8% hits;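 active = activation above a cutoff set at the mean of all screened compounds plus 3 SD, cut at about 10% in these data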;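 also: 0% = DMSO wells and 100% = sodium butyrate wells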
DAX1 conf = DAX1 (NR0B1) inhibitors relieving SF-1 repression, confirmation, cell-based, luminescence, HEK293T, full-length DAX-1, SF-1 activated StAR promoter | 2,400 compounds, 87% hits | HEK293T StAR-promoter luciferase reporter, SF-1/DAX-1 repression | inhibition, % at 6.8 µM | shares compounds with DAX1 inh-2;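 active = inhibition above the average of every tested compound plus 3 SD, cut at about 3.8% in these data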;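 also: 0% = DAX-1 cells with DMSO and 100% = no DAX-1 control cells with DMSO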
SF1 mutant ctr = StAR reporter signal changes without DAX1, counter-screen for DAX1 inhibitor project, cell-based, luminescence, AF-2 mutant SF-1, transactivation; 2,400 compounds, 78% hits; inhibition, % at 6.8 µM; shares compounds with DAX1 inh-2; AID 652136, 2013; HEK293 StAR-luciferase, SF-1 AF2 mutant;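 active = inhibition above the mean of all tested compounds plus 3 SD, cut at about 3% in these data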;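 also: 0% = DAX-1 transfected cells with DMSO and 100% = cells without DAX-1 with DMSO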
LXRb hcDAF ctr = LXR agonists, Gal4 luciferase reporter, confirmation, counter-screen for hcDAF-12 agonist project, cell-based, luminescence, HEK293, H. contortus campaign; shares compounds with hcDAF12 agonist; HEK293 Gal4-LXR tk-luc reporter, 24 h; normalized: DMSO 0%, positive control 100%; activation, % at 6.8 µM; 3,400 tested, under 10 active; AID 743027, 2013;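 active = mean percent activation of the reporter above a cutoff set as the average over tested compounds plus their standard deviation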
hcDAF12 ag = H. contortus DAF-12 receptor agonists, confirmation, cell-based, luminescence, HEK293, lit1-tk-luc, triplicate. shares compounds with hcDAF12 agonist. HEK293 hcDAF-12 lit1-tk-luc reporter; % of Δ7-dafachronic acid response. activation, % at 6.8 µM. 3,400 compounds, 61% hits. AID 743032, 2013;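 active = mean activation across triplicate tests above the threshold derived from the earlier primary screen, cut at about 5.5% in these data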;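 also: 0% = DMSO only wells and 100% = 3 µM Δ7-dafachronic acid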
hgDAF12 conf = H. glycines DAF-12 receptor agonists, confirmation, cell-based, luminescence, HEK293, GAL4-LBD fusion; shares compounds with hgDAF-12 ag; HEK293 GAL4-hgDAF12 luciferase reporter, agonist mode; percent of butyrate response; activation, % at 6.8 µM; 3,300 compounds, 80% hits; AID 743050, 2013;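 active = mean activation over triplicate wells above the hit cutoff derived from the earlier primary screen, cut at about 11% in these data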;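 also: 0% = DMSO low control and 100% = 2 mM sodium butyrate high control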
LXRb DAF12 ctr = LXR agonists, Gal4 luciferase reporter, confirmation, counter-screen for hgDAF-12 agonist project, cell-based, luminescence, HEK293, H. glycines campaign; shares compounds with hgDAF-12 ag; 24 h; activation, % at 6.8 µM; 3,300 tested, under 10 active;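 active = mean activation of the triplicate above a set limit carried over from the primary screen, none filed active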
Numbers without * were called inactive; x = not tested or not shown. A selection: hits, their analogues and other compounds. The true share with any hit is near 4.1%.

SMILES	DAX1 inh-1	ssDAF12 agonist	hcDAF12 agonist	DAX1 inh-2	hgDAF-12 ag	DAX1 conf	SF1 mutant ctr	LXRb hcDAF ctr	hcDAF12 ag	hgDAF12 conf	LXRb DAF12 ctr
Fc1cccc(Cc2c(-c3ccc(Cl)cc3)nc3ccc(Br)cn23)c1	x	-1	4	4.7*	18*	2	1	x	x	1	0
O=C1C(=O)N(CCO)C(c2ccccc2[N+](=O)[O-])/C1=C(\O)c1ccccc1 (centres undefined)	0	0	2	0	3	x	x	x	x	x	x
CCc1sc(C(=O)Nc2ccc(NC(C)=O)cc2)cc1C	0	-1	-2	-1	-4	x	x	x	x	x	x
COc1ccc(-c2ccc3ccccc3n2)cc1OC	1	0	1	5.3*	17*	7.4*	3.4*	x	x	12*	1
CCCCNC(=O)C[C@H]1C[C@@]2(C(=O)OC)C(=C[C@H](C(C)C)O[C@@H]2C2CC2)N(Cc2ccc3c(c2)OCO3)C1=O	x	-2	-3	0	-2	x	x	x	x	x	x
COc1ccc2nc(NC(=O)C3CCCO3)sc2c1 (centres undefined)	4.3*	0	4	5.8*	15*	11*	6.1*	x	x	12*	1
C=CCNC(=O)CN(C(=O)c1ccncn1)c1cccc(Br)c1	x	-1	-3	0	-3	x	x	x	x	x	x
O=[N+]([O-])c1cccc(COc2ccc(CN3CCOCC3)cc2)c1	2	1.4*	7.8*	7.2*	20*	9.8*	5.5*	1	6.6*	16*	1
O=C(N=c1nc2ccccn2s1)c1ccccc1	3	1.1*	11*	5.2*	22*	11*	3	2	13*	8	1
CCCC1CCC2(CC1)CCC2OC(=O)Nc1cccc(Cl)c1 (centres undefined)	x	-1	-2	x	4	x	x	x	x	x	x
Cc1cc(O)c(-c2cc(C(=O)Nc3cccnc3)[nH]n2)cc1C	3	1	6.3*	4.8*	20*	16*	7.0*	x	x	16*	1
CC(=O)Oc1ccc2c(=O)c(-c3nc4ccccc4s3)coc2c1	0	0	6.7*	5.7*	13*	5.7*	2	1	9.0*	9	0
Cc1ccc2nc(-c3ccc(NC(=O)CN4C(=O)c5ccccc5C4=O)cc3)sc2c1	2	2.2*	14*	5.4*	19*	15*	7.4*	1	8.3*	16*	1
C[C@@H]1COc2cccc(NCCO)c2S(=O)(=O)N1	x	-1	0	1	0	x	x	x	x	x	x
COc1ccc(C(=O)NC2=Nc3ccccc3N=C(C)C2c2ccccc2)cc1 (centres undefined)	18*	0.9*	8.9*	9.6*	59*	23*	19*	0	1	39*	0
O=C(Nc1ccc2c(c1)OCCO2)c1cccs1	0	1	8.3*	4.7*	19*	15*	7.6*	1	4	13*	1
Cc1ccc(/C=N/N=C/c2ccc(C)s2)s1	3	0	9.1*	5.1*	18*	19*	7.7*	2	8.2*	21*	1
Cc1ccc(-c2nc3ccc(Cl)cn3c2Cc2cccc(F)c2)cc1	x	0	1	6.5*	21*	9.7*	4.9*	x	x	11*	0
O=C(Nc1cccnc1)c1cc(-c2ccccc2)on1	0	-1	-1	0	-1	x	x	x	x	x	x
O=C1C(=O)N(Cc2ccc(-c3ccccc3)cc2)c2ccc(OC(F)(F)F)cc21	x	-1	-2	x	-1	x	x	x	x	x	x
C=CCn1c(SCC(=O)c2ccc(-c3ccccc3)cc2)nnc1-c1ccc(OC)cc1	x	-2	-3	-2	-2	x	x	x	x	x	x
COc1ccc(-c2cn3nc(SCC(=O)NCC4CCCO4)ccc3n2)cc1 (centres undefined)	0	0	5	13*	14*	8.5*	4.0*	x	x	15*	1
O=C1c2[nH]nc(-c3ccccc3)c2C(c2ccc(F)cc2)N1Cc1ccccc1 (centres undefined)	x	-1	0	0	-1	x	x	x	x	x	x
O=C(O)C(=O)/C(=C\c1ccc(Cl)cc1)c1ccc2ccccc2n1	2	2.5*	14*	7.8*	14*	9.1*	4.6*	1	11*	1	1
COc1ccc(/C=N/NC(=S)Nc2ccccc2)cc1	1	-1	3	7.7*	26*	10*	5.8*	x	x	15*	1
O=C(NCCSc1ccccn1)c1ccc(Cl)cc1	1	0	5	4.5*	21*	10*	4.8*	x	x	16*	1
COc1ccc(OC)c(S(=O)(=O)N2CCC(c3cn4ccccc4n3)CC2)c1	x	-2	-2	-2	-1	x	x	x	x	x	x
O=C(/C=C\Nc1ccc2c(c1)OCO2)c1cccs1	-1	1.0*	8.3*	9.0*	17*	12*	0	2	11*	12*	1
